One assay has as its system W2. In words: qHTS profiling for inhibitors of Plasmodium falciparum proliferation (AID 504749). Note: potency is the fitted concentration of half-maximal effect. As to conditions: P. falciparum in erythrocytes, SYBR Green DNA, 72 h; series mostly up to 28.7 µM. Put shortly:
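Fluorescence of SYBR Green-bound parasite DNA, read at 485/535 nm, served as the growth measure. Infected erythrocytes were cultured with compound 72 h; artemisinin (0.29 uM) and DMSO wells defined the normalization range.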
For orientation: In qHTS, concentration-response curves come from the screen itself.

Assay [1] relates to CRL-7250. In words: Cytotoxic Profiling of Annotated Libraries Using Quantitative High-Throughput Screening (AID 1296008). For max response: % is set by controls: 0 for no effect and ±100 for the full control effect. Note: potency is the fitted concentration of half-maximal effect. As to conditions: Five cell lines viability, CellTiter-Glo ATP luminescence, 48-72 h; max response: hits give low values. The method, boiled down: (§1)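 Compounds were pin-transferred onto cells and incubated 48 or 72 hr at 37 degree Celsius, 95% humidity. CellTiter-Glo was added, plates sat 10 min at room temperature, then ATP-coupled luminescence was imaged as the viability read-out.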
On the technique in general: ATP-based viability assays read luminescence as a measure of living cells.

For a further assay, the system named is HEK293. Described as above. As to conditions: Five cell lines viability, CellTiter-Glo ATP luminescence, 48-72 h; max response: hits give low values. The method, boiled down: as §1
For assay [2], the system named is HaCat. Described as above. As to conditions: Five cell lines viability, CellTiter-Glo ATP luminescence, 48-72 h; max response: hits give low values. Put shortly: as §1
A further assay has as its system KB-3-1. The assay is described as above. As to conditions: Five cell lines viability, CellTiter-Glo ATP luminescence, 48-72 h; max response: hits give low values. Put shortly: as §1
A further assay deals with NIH3T3. The description is as above. As to conditions: Five cell lines viability, CellTiter-Glo ATP luminescence, 48-72 h; max response: hits give low values. Put shortly: as §1
The test system of assay [3] is HACAT. In words: qHTS assay to identify novel small-molecules to repurpose for Merkel cell carcinoma treatment (AID 1296009). As to conditions: MCC and control cell lines, CellTiter-Glo viability, 72 h; at 44.8 µM (top of the series) unless noted. Put shortly:
(§2)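 Luminescence from CellTiter-Glo, read 10 min after addition at room temperature, reported viability following a 72 hr, 37 degree celsius treatment with NPC or MIPE compounds in titration; values normalized to plate controls.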

Another assay deals with HEK293T. Described as above. As to conditions: MCC and control cell lines, CellTiter-Glo viability, 72 h; at 44.8 µM (top of the series) unless noted. The method, boiled down: as §2
Another assay concerns MCC-13. Described as above. As to conditions: MCC and control cell lines, CellTiter-Glo viability, 72 h; series mostly up to 46 µM. Put shortly: as §2
Assay [4] concerns CRL-7250. The assay is described as above. As to conditions: MCC and control cell lines, CellTiter-Glo viability, 72 h; at 44.8 µM (top of the series) unless noted. Put shortly:
as §2

This passage reports Potency, max response and outcome results from PubChem BioAssay (NCATS).

Where “and” joins values, the source holds several entries; their conditions need not be identical. Equal values may be shown once. Inconclusive results are not listed. Some compounds were tested as several samples or in several runs, with calls that do not always agree. A number with no mark means an inactive call. Calls of active or inactive are those of the source. Calls come from the whole dose curve; as a rule, active = well fitted inhibition curve with a large enough effect; inconclusive = small, poorly fitted or top-dose-only effect; inactive = flat fitted curve, though single readings scatter.
Note: nearly all actives have a fitted effect of over 60% in size.

In the case of `CC(C)c1cccc(C(C)C)c1O`, in the assay with W2, the Potency result was “inactive”. For the same compound, the max response was -8.58% and -1.5% in the assay on CRL-7250 [1]; -6.49% with HEK293; 9.44% with KB-3-1; 0.687% in the assay with NIH3T3. The outcome in the assay on HEK293, in the assay on HaCat [2], in the assay with HACAT [3], in the assay with HEK293T and in the assay with MCC-13 was inactive.
For `CC(=O)OCC1=C(C(=O)O)N2C(=O)[C@@H](N)[C@H]2SC1`, the max response in the assay on CRL-7250 [1] is -3.91%; with HEK293, 0.778% and -3.29%; with HaCat [2] it was -3.66% and 4.2%; in the assay on KB-3-1, -19.8%; with NIH3T3, 1.92% and 4.65%. Besides, the result in the assay with CRL-7250 [1], with KB-3-1, with CRL-7250 [4] and with MCC-13 was inactive.
Take `CCc1cc2c(s1)-n1c(C)nnc1CN=C2c1ccccc1Cl`: the call with CRL-7250 [1], with NIH3T3, in the assay with CRL-7250 [4] and with MCC-13 was inactive. Besides, the max response in the assay with HEK293 was -15.5%; with HaCat [2], -1.07%; in the assay on KB-3-1, -14.4%.
Turning to `C[N+]1(CCF)[C@@H]2CC[C@H]1CC(OC(=O)C(O)(c1ccccc1)c1ccccc1)C2` (some centres not stated), the result in the assay on CRL-7250 [1], in the assay with HaCat [2], in the assay with NIH3T3, with CRL-7250 [4], with HACAT [3] and in the assay with MCC-13 was inactive. Further, the results for the max response in the assay on HEK293 and in the assay on KB-3-1 were -5.81% and -9.39%, respectively.
For the compound `CCC1(c2ccc(N)cc2)CCC(=O)NC1=O` (configuration not stated), the max response in the assay with CRL-7250 [1] was 1.43% and -1.25%; with HEK293, 4.46%; in the assay with HaCat [2], 2.56% and -2.32%; in the assay on KB-3-1 it was 5.24% and 0.522%; in the assay on NIH3T3, 1.87% and -15.6%. Moreover, the result with HEK293, in the assay with HEK293T and in the assay on MCC-13 was inactive.
On to `CN1C(=O)CCS(=O)(=O)C1c1ccc(Cl)cc1` (configuration not stated), for which the max response is -0.906% and -1.81% in the assay with CRL-7250 [1]; -9.62% in the assay with HEK293; -6.09% and -6.07% in the assay on KB-3-1; 2.05% and -20.3% with NIH3T3. Moreover, the compound was called inactive in the assay with HEK293, in the assay with HaCat [2], in the assay with HACAT [3], with HEK293T and in the assay with MCC-13.
Regarding `CCCCCN(C)CCC(O)(P(=O)(O)O)P(=O)(O)O`, the max response in the assay on CRL-7250 [1] was -0.0055%; in the assay with HEK293, -18.4%; in the assay on HaCat [2], -1.92%; with KB-3-1, 1.98%. The outcome in the assay on KB-3-1 and in the assay on NIH3T3 was inactive.
Turning to `O=P1(N(CCCl)CCCl)NCCCO1` (configuration not stated), in the assay with W2, the Potency result was “inactive”. For the same compound, the max response in the assay on CRL-7250 [1] is -3.83% and -4.06%; in the assay with HEK293 it was -27.8% and -15.3%; in the assay on HaCat [2], -5.79%; with KB-3-1 it was 2.64% and 7.08%; with NIH3T3 it was -16.8% and -12.6%. Besides, the compound was classed as inactive with HaCat [2], in the assay with HACAT [3] and in the assay on MCC-13.
As to `COc1ccc2c3c1O[C@H]1[C@H](O)CC[C@H]4[C@@H](C2)N(C)CC[C@@]341`, the outcome in the assay with CRL-7250 [1], in the assay with HaCat [2], in the assay on NIH3T3 and with MCC-13 was inactive. For the same compound, the max response with HEK293 is -4.59%; with KB-3-1, -6.57%. Further, the outcome in the assay on CRL-7250 [4] and in the assay on HACAT [3] was “inactive [at 92 µM]” throughout.
As to `O=C1c2ccccc2C(=O)c2ccccc21`, the Potency in the assay on W2 was 6.75 µM (active). Also, the max response in the assay on CRL-7250 [1] was -3.19%; in the assay with KB-3-1, -11.4%; with NIH3T3 it was -2.39%. The call with HEK293, in the assay on HaCat [2] and in the assay with MCC-13 was inactive. Further, the outcome with HACAT [3] and in the assay on HEK293T was “inactive [at 17.4 µM]” in each case.
With `CN1CC[C@]23c4c5ccc(O)c4O[C@H]2[C@@H](O)CC[C@H]3[C@H]1C5`, the outcome in the assay on CRL-7250 [1], in the assay with HaCat [2] and in the assay on MCC-13 was inactive. Further, the max response with HEK293 is -12.9%; in the assay with KB-3-1 it was -2.83%; in the assay with NIH3T3, 0.466%. The outcome with CRL-7250 [4] and with HACAT [3] was “inactive [at 92 µM]” throughout.
`COP(=S)(OC)Oc1cc(Cl)c(Cl)cc1Cl`: the max response in the assay on CRL-7250 [1] was -8.37%; in the assay on HEK293, 1.74%; with HaCat [2] it was 4.52%; in the assay with KB-3-1, -14.4%; in the assay with NIH3T3, -6.48%. Besides, the Potency in the assay with KB-3-1 was 0.146 µM (active). The result in the assay with MCC-13 was inactive.
Regarding `O=C(O)CCCc1ccc(N(CCCl)CCCl)cc1`, the result in the assay on CRL-7250 [1], with HaCat [2], with KB-3-1, in the assay with CRL-7250 [4], in the assay on HACAT [3] and with MCC-13 was inactive. For the same compound, the max response with HEK293 was -24.7%; in the assay on KB-3-1, 1.55%; in the assay with NIH3T3 it was -8.46% and -0.549%.
`Nc1ccccc1C(=O)O`: in the assay on W2, the Potency result is “inactive”. The max response in the assay with CRL-7250 [1] was -2.31%; in the assay on HEK293 it was -5.49%; in the assay on KB-3-1 it was -19.2%; in the assay with NIH3T3, 3.28%. Further, the compound was called inactive in the assay on HaCat [2], with HACAT [3] and in the assay on MCC-13.
Regarding `Clc1cccc(SC2CCNCC2)n1`, in the assay on W2, the Potency entry was “inactive”. For the same compound, the max response is -0.448% in the assay on CRL-7250 [1]; 1.87% in the assay with HEK293; -6.24% with HaCat [2]; -11.2% in the assay with KB-3-1; 4.41% in the assay on NIH3T3. In the assay on MCC-13, the compound was classed as inactive.
As for `COc1ccc2c(c1OC)C(=O)O[C@H]2[C@@H]1c2cc3c(cc2CCN1C)OCO3`, the max response with CRL-7250 [1] was 0.738%; with HEK293 it was -2.03%; in the assay with HaCat [2], -4.43%; in the assay on KB-3-1, 3.84%. The compound was classed as inactive in the assay with MCC-13.
